Inconclusive results are not listed. Entries that show only a call come without a potency. Activity calls are given as the source filed them. The call rests on the fitted dose curve; in most records, active means well fitted inhibition curve with a large enough effect; inconclusive means small, poorly fitted or top-dose-only effect, or effect the other way; inactive means flat fitted curve, though single readings scatter.
The compounds below were run against Pyruvate kinase (Leishmania mexicana) (UniProt Q27686) (assay: Confirmation Assay for Inhibitors of Leishmania Mexicana Pyruvate Kinase (LmPK): for Probe SAR). Settings: purified LmPK, ATP generation, Kinase-Glo luminescence; series mostly up to 57.5 µM.
Procedure, shortened: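 Coupled luminescent assay: ATP produced by LmPK (0.1 nM) from ADP (0.1 mM, ~10-fold below Km) and PEP (0.5 mM, at Km) after 1 h RT, detected with Kinase-Glo. Data scaled between no-enzyme and uninhibited controls.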
Potency means the concentration at half of the fitted maximal effect.

Pyruvate kinase (Leishmania mexicana), sequence (Q27686 whole entry, looked up): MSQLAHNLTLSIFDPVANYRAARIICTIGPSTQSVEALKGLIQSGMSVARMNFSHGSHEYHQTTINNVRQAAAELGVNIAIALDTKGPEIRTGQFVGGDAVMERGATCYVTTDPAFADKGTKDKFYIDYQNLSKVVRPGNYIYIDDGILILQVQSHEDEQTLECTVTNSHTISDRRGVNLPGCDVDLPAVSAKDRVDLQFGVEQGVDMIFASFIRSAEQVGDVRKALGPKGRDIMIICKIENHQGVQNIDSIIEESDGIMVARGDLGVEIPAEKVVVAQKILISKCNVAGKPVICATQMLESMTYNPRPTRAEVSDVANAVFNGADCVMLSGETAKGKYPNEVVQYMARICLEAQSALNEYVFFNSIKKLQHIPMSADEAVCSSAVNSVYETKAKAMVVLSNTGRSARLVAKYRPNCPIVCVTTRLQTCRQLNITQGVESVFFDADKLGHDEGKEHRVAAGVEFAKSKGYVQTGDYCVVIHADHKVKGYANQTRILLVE

Structure (SMILES) | Potency
O=S1(=O)N=C(Oc2ccc(Br)cc2)c2ccccc21 | 2.91 µM (active)
Cc1cc(C)c2nc(C3C(=O)c4ccccc4C3=O)ccc2c1 | inactive
O=C1c2ccccc2C(=O)N1C1CCCCC1 | inactive
CC(=O)Nc1ccc(OC2=NS(=O)(=O)c3ccccc32)cc1 | 4.11 µM (active)
O=C1c2ccc3ccccc3c2C(=O)C1c1cc(=O)c2ccccc2[nH]1 (stereo not given) | inactive
O=C1CCc2cc(S(=O)(=O)Nc3ccc(-c4ccccc4)cc3)ccc2N1 | inactive
O=C1NS(=O)(=O)c2cc(Br)ccc21 | inactive
CN=c1nc(-c2ccccc2)n(-c2ccccc2)s1 | inactive
Cc1ccc(NS(=O)(=O)c2cc3c(cc2C)NC(=O)CO3)cc1C | inactive
Cc1ccc(Nc2c(-c3ccsc3)nc3cccc(C)n23)cc1 | inactive
Cc1cc2c(s1)c1cnn(Cc3ccccc3F)c(=O)c1n2C | inactive
Cc1ccc(C)c(SC2=NS(=O)(=O)c3ccccc32)c1 | 4.11 µM (active)
Cc1ccc2nc(-c3ccc(C)o3)c(Nc3ccc(F)cc3)n2c1 | inactive
Cc1ccc(C)c(SC2=NS(=O)(=O)c3cc(C(=O)NCc4ccccc4)ccc32)c1 | 5.8 µM (active)
O=S1(=O)N=C(Oc2cccc(Br)c2)c2ccccc21 | 3.66 µM (active)
O=C1CCc2cc(S(=O)(=O)Nc3cccc(C(F)(F)F)c3)ccc2N1 | inactive
O=S1(=O)N=C(Sc2cc(C(F)(F)F)cc(C(F)(F)F)c2)c2ccccc21 | 2.91 µM (active)
O=C1c2ccccc2C(=O)N1c1ccc2ncccc2c1 | inactive
Cc1ccc(C)c(NC2=NS(=O)(=O)c3ccccc32)c1 | inactive
Cc1ccc(C)c(SC2=N[S+](=O)([O-])c3cc(C(=O)Nc4ccc5ncccc5c4)ccc32)c1 | inactive
Cc1ccc2nc(-c3cccs3)c(Nc3ccccc3)n2c1 | inactive
CC(C)(C)c1ccc(SC2=NS(=O)(=O)c3ccccc32)cc1 | 3.26 µM (active)
Cc1ccn2c(NCc3ccco3)c(-c3ccccc3)nc2c1 | inactive
Cc1scc2c1C(=O)NS2(=O)=O | inactive
COc1ccc(-c2nc3ccccn3c2Nc2ccccc2C)cc1 | inactive
Cc1ccn2c(NC3CCCCC3)c(-c3ccc(C)o3)nc2c1 | inactive
Cc1ccc(NS(=O)(=O)c2ccc(Cl)cc2)cc1C | inactive
Cc1cc(C)c2c(=O)cc(C3C(=O)c4ccccc4C3=O)[nH]c2c1 | inactive
O=C1c2ccccc2C(=O)N1c1noc2ccccc12 | inactive
O=C1CCc2cc(S(=O)(=O)Nc3ccc4c(c3)OCCO4)ccc2N1 | inactive

Reference: PubChem BioAssay AID2561 (National Center for Advancing Translational Sciences (NCATS), 2010)
